This is an account of results in ChEMBL document CHEMBL3988442, “University of Dundee, Small-Polar-MMV Screening Library” (2021).

The campaign covered roughly 48,000 compounds. About 13,000 (27%) showed an effect of 50% or more. Some of the results follow.

This assay deals with Wolbachia pipientis. The assay can be described thus: Anti-Wolbachia Cell-Based Screen. The class given is functional. The following applies: 5 µM. Details: scale not given: in the data most compounds retested in dose-response had high values.
On to `CN(Cc1ccc(F)cc1C#N)CC(F)(F)F`, for which the “Percent Effect” value is reported as -4.053%.

In the case of `CN(CC(=O)NS(=O)(=O)c1cccs1)Cc1ccccc1`, the “Percent Effect” value was -0.04031%.

Consider `CC(Cn1ccnc1)NC(=O)C1(c2ccc(F)cc2)CC1` (stereo unspecified), for which the “Percent Effect” value was 6.075%.

Consider `COC(=O)COc1nc(CC(C)C)c2c(c1C#N)CCCC2`, for which the “Percent Effect” value is recorded as 13.1%.

As for `Cc1cccc(C(=O)NCC2CCS(=O)(=O)C2)n1` (stereo unspecified), the “Percent Effect” value is 20.7%.

`COc1ccc(Cl)cc1NCC(=O)N(Cc1ccccn1)C1CC1`: the “Percent Effect” value stood at -7.935%.

On to `Cn1ccnc1CNc1ccc(F)c(N2CCCS2(=O)=O)c1`, for which the “Percent Effect” value is listed as 0.7519%.

With `Cn1cc(C2(C)CN(c3ncccc3C#N)CCO2)cn1` (stereo unspecified), the “Percent Effect” value was -13.05%.

On to `CC1(c2nccs2)CCN(C(=O)CC2CCOCC2)CC1`, for which the “Percent Effect” value is 133.3%.

Take `CCc1ncc(C(=O)N2CCN(c3nc(C)cc(OC)n3)CC2)s1`: the “Percent Effect” value was -13.57%.

As for `COC(=O)C1(C)CCN(C(=O)NCCc2c(C)[nH]c3ccccc23)C1` (stereo unspecified), the “Percent Effect” value is on record as -5.132%.

For the molecule `O=C(CNC(=O)Nc1c(F)cccc1Oc1ccccc1)NC1CC1`, the “Percent Effect” value is recorded as -0.6876%.

Take `Cn1cccc1C(=O)N[C@@H]1CN(Cc2ccsc2)[C@@H]2COC[C@@H]21.O=C(O)C(F)(F)F`: the “Percent Effect” value is listed as -6.344%.

On to `Cc1cc(C(=O)N[C@H]2CN(CCC(N)=O)C[C@@H]2C2CC2)sc1C`, for which the “Percent Effect” value is recorded as 6.856%.

`CCn1cc2c(n1)CN(S(=O)(=O)c1ccc(C)cc1)CC2COC` (stereo unspecified): the “Percent Effect” value is given as -1.212%.

`Cn1c(=O)[nH]c(=O)n2c(CC(=O)NCc3ccccc3)cnc12`: the “Percent Effect” value came to 108.8%.

Regarding `CC(=O)N1CCC2(C1)c1ccccc1S(=O)(=O)N2C` (stereo unspecified), the “Percent Effect” value was 115.8%.

For `COCCc1nc(CSc2ccncc2)n(C)n1`, the “Percent Effect” value was -10.21%.

`COc1ccc2nc(CCNC(=O)c3cc(CC(C)C)no3)[nH]c2c1`: the “Percent Effect” value is 0.008091%.

`FC(F)(F)C1CN(Cc2cccc(-c3ccccn3)c2)CCO1` (stereo unspecified): the “Percent Effect” value was determined as 75.31%.

Take `CCc1nc(CN(C)Cc2ncc(-c3cccs3)o2)cs1`: the “Percent Effect” value was -9.321%.

With `NC(=O)CC1CCN(C(=O)CCOc2ccc(Cl)cc2)CC1`, the “Percent Effect” value is reported as -10.96%.

For `CCS(=O)(=O)N1CCC(OCCCc2ccccc2)C1` (stereo unspecified), the “Percent Effect” value is reported as -14.61%.

For `CC(C)(C)OC(=O)N1CCC[C@H](NCC2CCOCC2)C1`, the “Percent Effect” value is listed as -10.59%.

Regarding `O=C(C1CCOCC1)N1CC[C@H]2[C@H]1CCN2c1nncs1.O=C(O)C(F)(F)F`, the “Percent Effect” value was 9.105%.

On to `CCC(CO)N(Cc1cccc(-n2cccn2)c1)Cc1cccs1` (stereo unspecified), for which the “Percent Effect” value is reported as 3.193%.

As to `Cc1nc(O)cc(CN2C[C@H](NC(=O)C3CCCC3)[C@@H](C3CC3)C2)n1`, the “Percent Effect” value was 0%.

In the case of `Fc1cccc(N2CCCC3(C2)CN(c2cnccn2)CCO3)c1` (stereo unspecified), the “Percent Effect” value was 1.052%.

For the molecule `O=C(Nc1ccnc(OC2CCOC2)c1)c1cccs1` (stereo unspecified), the “Percent Effect” value came out at -9.418%.

`CCn1nc(C)c(C(C)NC(=O)c2cccc(NCC(=O)O)c2)c1C` (stereo unspecified): the “Percent Effect” value worked out at -10.01%.

Take `Cc1cc(C)c2c(N3CCCN(C(=O)C4CCC4)CC3)ncnc2n1`: the “Percent Effect” value is 89.28%.

On to `CC(=O)c1cccc(C(=O)N2C[C@@H](CN3CCCCCC3)[C@@H](CO)C2)c1`, for which the “Percent Effect” value is on record as -7.849%.

As for `CCc1cnc(N2C[C@@H]3[C@@H](C(=O)NCC(C)C)CCS(=O)(=O)[C@@H]3C2)nc1`, the “Percent Effect” value is -5.453%.

For `COc1ccc(CNC[C@H]2COCc3nc4cc(F)ccc4n32)cc1`, the “Percent Effect” value is on record as -1.545%.

As to `CN(Cc1ccncc1)Cc1nccn1Cc1ccccc1`, the “Percent Effect” value was 10.06%.

In the case of `O=C1CC(NS(=O)(=O)c2ccc(Br)cc2)CN1` (stereo unspecified), the “Percent Effect” value is recorded as 151.1%.

Regarding `O=C(c1ccoc1)N1CCn2nc(CN3CCSCC3)cc2C1`, the “Percent Effect” value is -1.758%.

Consider `CN(Cc1cn2c(n1)CN(C(=O)c1cccnc1)CC2)Cc1ccco1`, for which the “Percent Effect” value is reported as -4.152%.

Regarding `Cc1cnc(C(=O)N2C[C@H]3CC[C@@H]2CN(S(=O)(=O)N(C)C)C3)cn1`, the “Percent Effect” value was -4.38%.

As to `CC(C)COC(=O)N1CCCN(Cc2nnc(C(C)(C)C)o2)CC1`, the “Percent Effect” value is recorded as -7.056%.

As to `Cc1oncc1C(=O)N1CC[C@@H]2[C@@H]1CC(=O)N2Cc1cccnc1.O=C(O)C(F)(F)F`, the “Percent Effect” value was determined as 95.81%.

Take `Clc1snnc1CN1CCCC(Cn2cncn2)C1` (stereo unspecified): the “Percent Effect” value is reported as 3.779%.

Take `CC(C)Cc1nc(CS(=O)(=O)C(C)C(=O)N2CCOCC2)no1` (stereo unspecified): the “Percent Effect” value is 1.312%.

For the molecule `N#Cc1ccnc(N2CCN(CC(O)c3ccccc3Cl)CC2)c1` (stereo unspecified), the “Percent Effect” value is given as -8.703%.

For `COCCn1nc(C(=O)N2CCCC2c2cccc(F)c2)ccc1=O` (stereo unspecified), the “Percent Effect” value is 1.762%.

As for `c1cnnc(N[C@@H]2CC[C@@H]3CN(Cc4c[nH]c5ccccc45)C[C@@H]32)c1`, the “Percent Effect” value was found to be 81.26%.

`Cc1nc(O)c2nnn(C[C@H]3CCCN3C(=O)C3CCCC3)c2n1`: the “Percent Effect” value stood at 86.1%.

For `CN1CCN(Cc2cn3c(n2)CN(Cc2ccccn2)CC3)CC1`, the “Percent Effect” value was determined as 100%.

For the molecule `Cn1c(CN2CCN(CC3CC3)CC2)nnc1C1CCC1`, the “Percent Effect” value is on record as -1.801%.

In the case of `Cn1cnnc1Sc1ccc(NC(=O)C2CC2)cc1Cl`, the “Percent Effect” value was -0.08341%.

As to `CC(=O)N1CCCCCC1C1CCN(Cc2nc(C3CC3)no2)CC1` (stereo unspecified), the “Percent Effect” value is listed as -6.899%.

Consider `O=C(Cc1ccc2c(c1)OCO2)N1CCCN(c2ccccc2)CC1`, for which the “Percent Effect” value was 5.064%.

For `COc1cccc(CN2CCC(c3cc(O)nc(C)n3)C2)c1.O=C(O)CC(O)(CC(=O)O)C(=O)O` (stereo unspecified), the “Percent Effect” value is reported as -8.452%.

For `CC(=O)NC(Cc1c[nH]c2cc(F)ccc12)C(=O)Nc1cnn(C)c1` (stereo unspecified), the “Percent Effect” value is -8.595%.

`CNc1nc(CS(=O)(=O)c2ccccc2)cs1`: the “Percent Effect” value is 7.424%.

`CC(=O)N1CCCC2(CN(Cc3ccc(C)s3)CCO2)C1.O=C(O)C(F)(F)F` (stereo unspecified): the “Percent Effect” value is recorded as 0.2205%.

Turning to `COC(=O)CC1CCCCN1CC(=O)NCCc1ccc(F)cc1` (stereo unspecified), the “Percent Effect” value turned out to be 106.1%.

For the molecule `CC(=O)N1CCC(=O)N(C2CCCC2)Cc2ccccc21`, the “Percent Effect” value turned out to be 106.7%.

In the case of `COC(=O)CCC(=O)N1CCc2[nH]nc(-c3ccc4c(c3)OCO4)c2C1`, the “Percent Effect” value is given as 6.027%.

As for `CN1C[C@]2(CC[C@@H](C(=O)O)CC2)Oc2ccccc2C1=O`, the “Percent Effect” value worked out at 130.9%.

For the molecule `Cc1cnn(C2CCCN(C(=O)CCc3nccs3)C2)c1` (stereo unspecified), the “Percent Effect” value is recorded as -0.76%.
